Bioassay records: PubChem, several laboratories
DAX1 inh: inhibits human nuclear receptor DAX1; 340,000 compounds, 0.99% hits; P51843; HEK293 Gal4-DAX1 luciferase reporter, luminescence; AID 504766; inhibition, % at 6.75 µM;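 active = inhibition above the mean over all tested compounds plus 3 SD, cut at about 4.2% in these data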;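 note: 0% = DAX1-transfected cells with DMSO and 100% = empty-vector control cells with DMSO; inhibition shows as a rise in luminescence from relieved DAX1 repression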
Target sequence (P51843 207-470 limits assumed): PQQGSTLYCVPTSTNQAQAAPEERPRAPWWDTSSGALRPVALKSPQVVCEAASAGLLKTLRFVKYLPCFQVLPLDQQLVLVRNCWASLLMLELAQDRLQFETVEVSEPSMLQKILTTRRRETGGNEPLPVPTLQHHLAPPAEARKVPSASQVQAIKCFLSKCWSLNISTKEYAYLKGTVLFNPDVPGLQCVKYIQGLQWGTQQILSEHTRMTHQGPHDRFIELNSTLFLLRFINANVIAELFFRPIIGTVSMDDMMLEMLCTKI
HSP90 refold inh: HSP90 refolding inhibition in rabbit reticulocyte lysate. inhibition, % at 5.6 µM. 290,000 compounds, 0.91% hits. AID 1789. luciferase refolding luminescence, 3 h;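 active = inhibition above the screen-wide mean plus 3 SD, computed separately per campaign, cut at about 16% in these data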;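 note: 0% = DMSO wells and 100% = 60 µM geldanamycin wells; inhibitors lower the luminescence because luciferase stays unfolded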
HSF-1 act: increases HSF-1 driven luciferase reporter signal. NIH3T3-HGL HSF-1 luciferase reporter, MG132, 8 h; 100% = twice DMSO control signal. activation, % at 9 µM. 300,000 compounds, 1.7% hits;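 active = mean replicate activation of at least 50% with a set share of replicates each reaching 50%; inconclusive = only one of those two conditions met; inactive = mean below 50% and too few replicates reaching it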;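 note: 0% = median of the neutral control wells and 100% = twice that signal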
FXN GAA850 act: increases GAA850 frataxin promoter reporter activity; HEK293 lucGAA850 FXN promoter luciferase reporter, 24 h; percent of 10 µM SAHA response; activation, % at 6 µM; 360,000 compounds, 0.56% hits; AID 540364;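 active = activation above the average of all compounds screened plus 3 SD, cutoff fixed separately per campaign, cut at about 7.5% in these data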;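 note: 0% = DMSO wells and 100% = 10 µM SAHA wells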
HSF1 inh: HSF1 inhibition. NIH3T3-HGL HSE-luciferase, MG132-induced, luminescence 8 h; active compounds read low. activity change, negative = inhibition, % at 7.5 µM (by protocol). 300,000 compounds, 0.77% hits;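 active = more than half of replicate wells show activity change below -50%, luminescence cut by over half; inconclusive = some wells, but at most half, below -50%; inactive = no replicate well below -50%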;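 note: luciferase reports HSF-1 transcriptional activity via heat shock element; 0% = median of DMSO wells and -100% = zero luminescence signal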
AHR activator: activates the human aryl hydrocarbon receptor. AHR-responsive luciferase reporter cells, luminescence. AID 2796. 320,000 compounds, 2.5% hits. activation, % at 5 µM; in the data active = activation above about 47%;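 note: 0% = vehicle wells and 100% = reference agonist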
Numbers without * were called inactive; ? = inconclusive; . = no result shown. Hits are enriched below; roughly 5.9% of the tested compounds scored in any of these assays.

SMILES | DAX1 inh | HSP90 refold inh | HSF-1 act | FXN GAA850 act | HSF1 inh | AHR activator
COC(=O)CC1(c2ccc(OC)cc2)C(=O)c2ccccc2C1=O | 7.1* | -3 | -15 | -1 | -15 | 2
CC(=O)Nc1c(Cl)cc2c(c1Cl)Cc1cc(C#N)ccc1-2 | -2 | . | . | 0 | . | .
CCOc1ccccc1Nc1nc2ccccc2[nH]1 | -1 | -1 | 13 | 2 | -4 | 50*
CCOc1ccc(-c2cc(C(=O)Nc3cccc(C(F)(F)F)c3)[nH]n2)c(C)c1 | . | . | . | 2 | . | .
Cc1cc(NC(=S)N(Cc2ccc(Br)cc2)Cc2ccc(C(=O)O)cc2)ccc1Cl | 0 | 4 | 58* | 0 | 49 | 0
CC(=O)Nc1ccc(-c2cn3cc(C)ccc3n2)cc1 | -1 | 4 | 23 | 3 | 14 | -5
N#Cc1nc(-c2ccco2)oc1N1CCN(Cc2ccccc2)CC1 | 0 | -1 | -85 | -1 | -80* | -6
CCC(C)Nc1nc(N)c([N+](=O)[O-])c(Nc2ccccc2OC)n1 (stereo unspecified) | -2 | 0 | 43 | 4 | 21 | 69*
COc1cccc(-c2cnc(C(O)c3ccc(C)cc3C)[nH]2)c1 (stereo unspecified) | . | . | . | 1 | . | .
CCN(CC)S(=O)(=O)c1cccc(-c2nnc(SCCCC(=O)c3ccccc3)o2)c1 | -2 | 0 | 1 | 0 | -2 | 3
Cc1cc(C(=O)NNC(C)Cc2ccccc2)no1 (stereo unspecified) | 4.3* | . | . | 3 | . | .
C=C(C)Cn1c(SCC(=O)O)nnc1-c1ccc(OC)cc1 | 0 | 0 | 59* | -4 | 17 | 0
COc1ccc2[nH]c(C(=O)Nc3ncc(C)cc3Br)cc2c1 | 0 | 1 | -3 | 1 | -5 | 3
COC(=O)c1cn(C(=O)/C=C/c2ccc(OC)c(OC)c2)c2ccccc12 | -1 | 0 | 61* | -2 | 42 | 2
CCNc1nc(NCC)n2c(SCC(=O)c3ccc(C(C)C)cc3)nnc2n1 | -1 | -1 | 51* | 1 | -4 | 4
O=C1/C(=C\c2ccccc2)SC(=S)N1CCC(=O)N1CCCCC1CCO (stereo unspecified) | -1 | -1 | 4 | -3 | 7 | 0
O=C(c1ccccc1NS(=O)(=O)c1cccc2cccnc12)N1CCOCC1 | 0 | 1 | -6 | 0 | -1 | -1
COc1ccc(OC)c(/C=N/NC(=O)CCCC(=O)Nc2cccc(Br)c2)c1 | -1 | -1 | 0 | 0 | 8 | 70*
C/C(N)=C(/C#N)C(=O)CSc1nnc(Nc2cccc(C)c2)s1 | 1 | -4 | 56* | 2 | 30 | 9
O=C(Nc1ccccc1C(=O)Nc1ccc2c(c1)OCO2)c1ccco1 | 0 | 2 | 4 | 2 | 0 | 47*
COc1ccc(C(=O)O/N=C2\CCS(=O)(=O)c3sccc32)cc1 | 1 | 2 | 5 | 0 | 0 | 3
CCOC(=O)c1ccc(Nc2cnc3ccccc3n2)cc1 | 3 | -3 | 56* | 4 | 32 | 1
O=C(CC(NC(=O)c1ccccc1Cl)c1ccccc1)Nc1ccc2c(c1)OCO2 (stereo unspecified) | 3 | 0 | . | -1 | . | 60*
Cc1c(Cl)cccc1NC(=O)CSc1nc2c(c(=O)[nH]1)CCCC2 | . | 2 | 60* | . | 12 | 6
Nc1ccc2c(c1)C(=O)c1ccccc1-2 | 6.1* | . | -3 | 0 | -10 | -5
SMILES | DAX1 inh | HSP90 refold inh | HSF-1 act | FXN GAA850 act | HSF1 inh | AHR activator
CC(=O)N[C@@H](Cc1c[nH]c2ccccc12)C(=O)NCc1ccccc1 | -1 | 0 | 65* | 0 | 15 | -2
COC(=O)Nc1ccc(S(=O)(=O)Nc2ccc(C(=O)O)cc2)cc1 | 0 | -4 | -8 | -1 | -8 | 1
O=C(NCc1ccccc1F)C(=O)NCC1CCCN1S(=O)(=O)c1ccccc1 (stereo unspecified) | 1 | . | -5 | 0 | 3 | -2
CC(C)Cc1nc(SCc2cccnc2)c2c(=O)n(C)c(=O)n(C)c2n1 | 0 | -4 | 11 | 4 | 0 | 18
COc1cccc(N2CCN(C(=O)Cn3c(=O)oc4ccccc43)CC2)c1 | 4.3* | 1 | 12 | 2 | -2 | 3
Nc1c(N)c2ccccc2oc1=O | 0 | -7 | 0 | 3 | 9 | 9
COc1ccc(CC(=O)NNS(=O)(=O)c2ccccc2[N+](=O)[O-])cc1 | -1 | 3 | -13 | -1 | -3 | 2
